aDG glyco act = activators of alpha-DG glycosylation, primary screen, uHTS, Pro5-aDG cells, AlphaScreen; alpha-DG glycosylation AlphaScreen (IIH6); 0% Pro5, 100% B10-LARGE cell signal; activation, % at 10 µM; hit rate 0.22% among 360,000;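 active means activation of at least 8% versus controls, or a plate z-score of at least 8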;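 further: Pro5 are CHO cells carrying HIG-tagged alpha-DG that lacks glycosylation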
GC-B act = human GC-B receptor activators, primary screen, HEK293 GC-B cells, cGMP TR-FRET, EC30 CNP | Atrial natriuretic peptide receptor 2 (Homo sapiens), P20594 | 0% at EC30 CNP, 100% saturating CNP | activation, % at 10 µM | hit rate 0.11% among 370,000;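 active means activation at 10 µM reaching about 35% in either raw or pattern-adjusted values, limit read from the data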
FAS TE block = FAS thioesterase domain inhibitors, primary screen, biochemical, fluorescence intensity, uHTS | recombinant FAS-TE, OMFH fluorogenic substrate, fluorescence endpoint | inhibition, % at 15 µM | hit rate 0.67% among 360,000;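 active means compounds whose normalised, plate-corrected inhibition of enzyme fluorescence in the single-dose primary screen is 50% or more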
GC-A act = GC-A stimulated cGMP production enhancers – HEK293 GC-A cells, cGMP TR-FRET, EC30 ANP, primary screen; hit rate 0.14% among 370,000; activation, % at 10 µM; 0% at EC30 ANP, 100% saturating ANP; Atrial natriuretic peptide receptor 1 (Homo sapiens), P16066; in the data active means activation above about 40%
FAS-TE conf = FAS thioesterase domain inhibitors, confirmation, biochemical, fluorescence intensity, single concentration; shares compounds with FAS TE block; recombinant FAS-TE, OMFH fluorogenic substrate; inhibition, % at 15 µM; hit rate 45% among 2,300; AID 624325, 2012;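 active means compounds inhibiting the enzyme by at least 50% at 15 µM in any one of the replicates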
Numbers stand for hits; 0 = inactive; - = no result shown. This is a sample that favours compounds with a hit; in the whole collection about 1.1% have one here.

SMILES | aDG glyco act | GC-B act | FAS TE block | GC-A act | FAS-TE conf
CC[n+]1c(C)sc2c(C)cc(C)cc21 | 0 | 0 | 0 | 0 | -
N#Cc1c(-c2ccccc2)c(-c2ccccc2)nn(CC(=O)NNC(=O)Nc2ccc(Cl)cc2)c1=O | 0 | 0 | 76 | 0 | 78
CCN(CC)C(=O)CC[C@@H]1CC[C@]2(CCCN(S(C)(=O)=O)C2)O1 | - | 0 | - | 0 | -
COc1ccc2ccccc2c1/C=N/NC(=S)Nc1cc(S(=O)(=O)N2CCOCC2)ccc1N1CCOCC1 | 0 | 0 | 92 | 0 | 0
N#Cc1ccc(S(=O)(=O)NCC2CCN(C(=O)C(=O)c3cc4ccccc4o3)CC2)cc1 | - | 0 | - | 0 | -
CC1=C(C(=O)OCc2ccccc2)C(/C=C/c2ccccc2)NC(=S)N1 (stereo not drawn) | 0 | 0 | 0 | 0 | -
COc1ccccc1-c1cc(C(=O)N/N=C/C=C/c2ccccc2[N+](=O)[O-])c2ccccc2n1 | 0 | 0 | 63.2 | 0 | 0
O=C1NC(Cc2ccccc2)c2nc3cc(F)c(F)cc3c(=O)n2-c2cc3ccccc3cc21 (stereo not drawn) | 0 | 0 | 85.5 | 0 | 0
O=C(NCCN1C(=O)S/C(=C\c2ccccc2F)C1=O)C1CCN(S(=O)(=O)c2cccs2)CC1 | 0 | 0 | 61 | 0 | 0
C#CCNC(=O)C[C@@H]1C(=O)N2CCCC3=C2[C@@]1(C(=O)OCC)CCC3 | - | 0 | - | 0 | -
COc1ccc(OC)c(S(=O)(=O)ON2C(=O)c3ccccc3C2=O)c1 | 0 | 44 | 79 | 44 | 66
CCCCCCCCNC(=O)/C(C#N)=C/c1ccccc1[N+](=O)[O-] | 0 | 0 | 57 | 0 | 73
C[C@H](CO)N1C[C@H](C)[C@@H](CN(C)C(=O)Nc2ccc(N3CCN(C)CC3)cc2)OCc2cnnn2CCCC1=O | 0 | 0 | 0 | 0 | -
Cc1cccc2cc(CN(Cc3cccs3)S(=O)(=O)c3ccc4c(c3)OCCO4)c(=O)[nH]c12 | 0 | 0 | 72.7 | 0 | 0
O=C(COc1ncnc2c(Cl)cc(Cl)cc12)Nc1cc([N+](=O)[O-])ccc1Cl | 0 | 0 | 52 | 0 | 0
Cc1ccc(S(=O)(=O)N2CCN(C(=O)c3ccc(N4CCC(C)CC4)c([N+](=O)[O-])c3)CC2)cc1 | 0 | 0 | 54 | 0 | 0
O=C(Cn1ncc2c3ccccc3n(Cc3cccc(Cl)c3)c2c1=O)NCC1CCCO1 (stereo not drawn) | 0 | 0 | 0 | 0 | -
CCOc1ccccc1C(=O)Nc1ccc2nc(C)[nH]c(=O)c2c1 | - | 0 | - | 0 | -
COc1ccccc1-n1c2nc3ccccc3nc2c2c(=O)n(-c3cc(C)cc(C)c3)cnc21 | 0 | 0 | 92 | 0 | 0
COCCn1c(C)cc(C2=NNC(=Nc3ccc(Cl)cc3Cl)SC2)c1C | 0 | 0 | 0 | 0 | -
N#Cc1cccc(-n2c(-c3ccccc3)nnc2-c2ccccc2)c1C#N | 0 | 0 | 58.5 | 0 | 0
COc1ccc(-c2cnc(N)nc2-c2ccc(OCc3ccccc3)cc2O)cc1 | 0 | 0 | 0 | 0 | -
COc1ccc(CNC(=O)/C=C/c2cc([N+](=O)[O-])ccc2OC(F)F)cc1 | 0 | 0 | 82 | 0 | 65
O=C(Cc1ccccc1F)Nc1nnc(-c2cccnc2)s1 | - | 0 | - | 0 | -
N#C/C(=C\c1ccc(F)cc1)c1n[nH]c(Cn2cncn2)n1 | 0 | 0 | 0 | 0 | -
COc1ccc(S(=O)(=O)N(C)C)cc1NC(=O)[C@H](Cc1ccccc1)N1C(=O)c2ccccc2C1=O | 0 | 0 | 65 | 0 | 0
COc1ccc(-c2cc(C(=O)OC(C)C(=O)Nc3c(C)n(C)n(-c4ccccc4)c3=O)c3ccccc3n2)cc1 (stereo not drawn) | 0 | 0 | 0 | 0 | -
COc1cc(-c2cc(-c3ccc(O)cc3)nc(N)c2C#N)ccc1O | 0 | 0 | 0 | 0 | -
Cc1ccc(S(=O)(=O)Nc2ccc3c(c2)C(=O)N([C@H](C)CO)C[C@H](C)[C@@H](CN(C)C(=O)NC2CCCCC2)OCCCC[C@@H](C)O3)cc1 | 0 | 0 | 0 | 0 | -
O=C1NC(Cc2ccccc2)c2nc3cc(F)ccc3c(=O)n2-c2cc3ccccc3cc21 (stereo not drawn) | 0 | 0 | 91.5 | 0 | 0

Assay outcomes from PubChem BioAssay.
